Here are results for twelve compounds from PubChem BioAssay (EPA / NIEHS).

Values joined by “and” are separate entries in the source; they are usually repeats but may differ in a detail not shown here. Identical values can stand only once. Some structures have more than one record in an assay (separate samples or runs), and their calls can disagree. Active and inactive are the calls of the source. How the source made its calls: active means hit-call score of the fitted dose curve at least 0.9, where 1 is the maximum; inactive means score below 0.9.

Read-out in experiment [1]: Matrix Metallopeptidase 9 (MMP9), MMP9 (gene 4318)
The experiment in a line: BSK_BE3C_MMP9: BioMAP Diversity Plus: BE3C Assay for Matrix Metallopeptidase 9 (MMP9) Biomarker Activity (AID 2284283). Particulars: primary human bronchial epithelial cells. Summed up: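 Human primary bronchial epithelial cells exposed 24 h to compound. MMP9 quantified by ELISA. SRB total-protein staining of parallel cultures assesses cytotoxicity. Positive-direction fit relative to DMSO.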

Read-out in experiment [2]: Plasminogen activator inhibitor-1 (PAI1), SERPINE1 (gene 5054)
The experiment in a line: BSK_CASM3C_PAI1: BioMAP Diversity Plus: CASM3C Assay for Plasminogen activator inhibitor-1 (PAI1) Biomarker Activity (AID 2284284).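 Further: PAI-1 protein level measured by ELISA 24 h after dosing.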 Particulars: primary human coronary artery smooth muscle cells.

Read-out in experiment [3]: Monocyte Chemoattractant Protein-1 (MCP1), CCL2 (gene 6347)
The experiment in a line: BSK_hDFCGF_MCP1: BioMAP Diversity Plus: hDFCGF Assay for Monocyte Chemoattractant Protein-1 (MCP1) Biomarker Activity (AID 2284285). Particulars: primary human foreskin fibroblasts. Summed up: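 Human foreskin fibroblasts (hDFCGF system) were exposed to compound and secreted MCP-1 was measured by ELISA after 24 hours. Activity was fitted relative to DMSO. Cytotoxicity was checked by SRB total-protein staining in parallel cultures.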

Read-out in experiment [4]: CD40, CD40 (gene 958)
The experiment in a line: BSK_IMphg_CD40: BioMAP Diversity Plus: IMphg Assay for CD40 Biomarker Activity (AID 2284288). Particulars: primary human endothelial cells with macrophages. Summed up:
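Venular endothelial cells co-cultured with macrophages (human primary), CD40 measured by ELISA 24 h after dosing. Positive-direction fit vs DMSO baseline; cytotoxicity tracked by SRB total-protein staining in parallel cultures.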

Read-out in experiment [5]: TIMP metallopeptidase inhibitor 2 (TIMP2), TIMP2 (gene 7077)
The experiment in a line: BSK_hDFCGF_TIMP2: BioMAP Diversity Plus: hDFCGF Assay for TIMP metallopeptidase inhibitor 2 (TIMP2) Biomarker Activity (AID 2284289). Particulars: primary human foreskin fibroblasts. Summed up: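 Primary human foreskin fibroblasts in the hDFCGF system, dosed for 24 h; TIMP-2 level measured by ELISA, fitted in the positive direction against DMSO; cytotoxicity checked in parallel by sulforhodamine B total protein staining.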

Read-out in experiment [6]: Interleukin-1 alpha (IL1a), IL1A (gene 3552)
Description: BSK_IMphg_IL1a: BioMAP Diversity Plus: IMphg Assay for Interleukin-1 alpha (IL1a) Biomarker Activity (AID 2284290). Particulars: primary human endothelial cells with macrophages. The method, boiled down:
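Human venular endothelial cells co-cultured with macrophages, IMphg system. IL-1α is measured by ELISA 24 h after dosing and fitted in the positive direction against DMSO. Cytotoxicity is assessed by SRB staining of parallel cultures.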

Read-out in experiment [7]: E-selectin (Homo sapiens) (UniProt P16581)
Description: BSK_IMphg_ESelectin: BioMAP Diversity Plus: IMphg Assay for Eselectin Biomarker Activity (AID 2284291). Particulars: primary human endothelial cells with macrophages. Summed up: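 Human venular endothelial cell–macrophage co-culture, E-selectin measured by ELISA 24 h after chemical dosing. Signal fitted in the positive direction against DMSO as negative control and baseline.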

The nature of experiment [8]: BSK_IMphg_SRB: Viability Assessment in the BioMAP Diversity Plus: IMphg Assay (AID 2284292).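 Further: measured one day after compound addition.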 Particulars: primary human endothelial cells with macrophages. Summed up: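 Human venular endothelial cells with macrophages, 24 h after chemical dosing; total protein by 0.1% SRB staining after 10% TCA fixation, read at 560 nm. Positive-direction fitting versus DMSO baseline.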

Read-out in experiment [9]: Macrophage colony-stimulating factor (MCSF), CSF1 (gene 1435)
Description: BSK_IMphg_MCSF: BioMAP Diversity Plus: IMphg Assay for Macrophage colony-stimulating factor (MCSF) Biomarker Activity (AID 2284293). Particulars: primary human endothelial cells with macrophages. Summed up: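 Co-culture of human venular endothelial cells and macrophages, 24 hours of chemical exposure. M-CSF quantified by ELISA, with parallel SRB total-protein staining for cytotoxicity; activity fitted relative to DMSO.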

Experiment [10] is described as follows: BSK_IMphg_SRB.Mphg: Macrophage Viability Assessment in the BioMAP Diversity Plus: IMphg Assay (AID 2284295). Particulars: primary human endothelial cells with macrophages. Summed up:
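Venular endothelial cells co-cultured with macrophages, read 24 h after dosing. Total protein measured by 0.1% SRB staining after 10% TCA fixation, absorbance at 560 nm. Fitted in positive direction against DMSO baseline.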

Read-out in experiment [11]: Thrombomodulin, THBD (gene 7056)
Description: BSK_LPS_Thrombomodulin: BioMAP Diversity Plus: LPS Assay for Thrombomodulin Biomarker Activity (AID 2284296). Particulars: primary human HUVEC with PBMC. The method, boiled down: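 Human umbilical vein endothelial cells co-cultured with PBMC and stimulated with LPS; cell-surface thrombomodulin measured by ELISA 24 hours after compound. Gain or loss versus DMSO; cytotoxicity checked by SRB staining in parallel cultures.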

Read-out in experiment [12]: Vascular cell adhesion molecule 1 (VCAM1), VCAM1 (gene 7412)
Description: BSK_IMphg_VCAM1: BioMAP Diversity Plus: IMphg Assay for Vascular cell adhesion molecule 1 (VCAM1) Biomarker Activity (AID 2284286). Particulars: primary human endothelial cells with macrophages. Summed up: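 Human venular endothelial cells co-cultured with macrophages; VCAM-1 quantified by ELISA 24 h after dosing, fitted in the positive direction against DMSO. Cytotoxicity was checked in parallel cultures by SRB total-protein staining (0.1% SRB after 10% TCA fixation, 560 nm).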

Read-out in experiment [13]: Interleukin-10 (IL10), IL10 (gene 3586)
Description: BSK_IMphg_IL10: BioMAP Diversity Plus: IMphg Assay for Interleukin-10 (IL10) Biomarker Activity (AID 2284294). Particulars: primary human endothelial cells with macrophages. The method, boiled down:
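Human venular endothelial cells cocultured with macrophages, dosed 24 h; IL-10 measured by ELISA, activity relative to DMSO. Cytotoxicity assessed in parallel cultures by sulforhodamine B total-protein staining.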

Read-out in experiment [14]: Intercellular Adhesion Molecule 1 (ICAM1), ICAM1 (gene 3383)
Description: BSK_hDFCGF_ICAM1: BioMAP Diversity Plus: hDFCGF Assay for Intercellular Adhesion Molecule 1 (ICAM1) Biomarker Activity (AID 2284287). Particulars: primary human foreskin fibroblasts. The method, boiled down: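 Primary human foreskin fibroblasts (hDFCGF system) dosed with chemical; ICAM-1 quantified by ELISA at 24 h relative to DMSO. Parallel SRB total-protein staining to assess overt cytotoxicity.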

E-selectin (Homo sapiens), sequence (P16581 whole entry, looked up): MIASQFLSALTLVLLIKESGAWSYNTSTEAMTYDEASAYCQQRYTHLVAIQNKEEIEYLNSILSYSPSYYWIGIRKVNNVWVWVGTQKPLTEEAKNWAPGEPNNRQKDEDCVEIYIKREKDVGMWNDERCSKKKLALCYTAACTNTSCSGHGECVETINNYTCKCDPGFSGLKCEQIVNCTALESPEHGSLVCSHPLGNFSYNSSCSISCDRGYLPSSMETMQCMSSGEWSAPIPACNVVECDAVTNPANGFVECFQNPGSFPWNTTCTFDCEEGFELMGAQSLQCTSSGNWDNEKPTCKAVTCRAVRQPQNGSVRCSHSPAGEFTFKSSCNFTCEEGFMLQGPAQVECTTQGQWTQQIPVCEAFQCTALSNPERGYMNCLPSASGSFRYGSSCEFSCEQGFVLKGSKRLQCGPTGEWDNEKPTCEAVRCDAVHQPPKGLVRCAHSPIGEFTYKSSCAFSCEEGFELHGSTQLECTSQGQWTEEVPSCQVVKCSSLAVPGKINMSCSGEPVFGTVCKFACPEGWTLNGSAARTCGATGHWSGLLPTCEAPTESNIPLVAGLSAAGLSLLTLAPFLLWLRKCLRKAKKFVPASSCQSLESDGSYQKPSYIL

As a reminder, the AC50 is the concentration giving half of the maximal activity seen. In the case of `FC(F)(I)C(F)(F)C(F)(F)C(F)(F)I`, the AC50 in [1] is 56.5 µM (active) and 55.2 µM (active); in experiment [2] it was 45.7 µM (active) and 49.4 µM (active); in [3], 52.1 µM (active) and 46.6 µM (active) and 47 µM (active); in experiment [5], 46 µM (active); in [9], 30 µM (active) and 19.6 µM (active); in experiment [10] it was 47.8 µM (active) and 45.9 µM (active). Moreover, the AC50 in experiment [11] is 45.8 µM (active). Further, the outcome in [1], in [2], in [4], in experiment [5], in experiment [6] and in [7] was inactive. Further, the outcome in experiment [8], in [9], in experiment [10] and in experiment [11] was inactive.

`OCC(F)(F)C(F)(F)C(F)(F)C(F)(F)C(F)(F)C(F)(F)F`: the outcome in experiment [1], in [2], in [3], in [12], in [4] and in experiment [5] was inactive. In addition, the result in experiment [6], in [7], in [8], in [9], in experiment [10] and in experiment [11] was inactive. Besides, the AC50 in experiment [3] was 23 µM (active); in [5] it was 42.2 µM (active); in [10], 21.6 µM (active).

Regarding `O=C(Cl)C(F)(F)C(F)(F)C(F)(F)C(F)(F)C(F)(F)C(F)(F)C(F)(F)C(F)(F)F`, the half-maximal activity concentration (AC50) is 55.1 µM (active) and 54.8 µM (active) in experiment [1]; 49.5 µM (active) and 46.4 µM (active) in [3]; 36.6 µM (active) in experiment [4]; 1.59 µM (active) in experiment [5]; 40.2 µM (active) in [7]; 54.8 µM (active) and 40 µM (active) and 47.8 µM (active) in [8]. Moreover, in [11], the half-maximal activity concentration (AC50) is 40.9 µM (active) and 21.5 µM (active). Besides, the outcome in experiment [2], in experiment [3], in [4], in experiment [5], in experiment [6] and in experiment [7] was inactive. Besides, the outcome in experiment [9], in experiment [10] and in experiment [11] was inactive.

For `FC(F)(Br)C(F)(F)C(F)(F)C(F)(F)C(F)(F)C(F)(F)Br`, the result in [1], in experiment [2], in experiment [3], in [12], in experiment [4] and in experiment [5] was inactive. Moreover, the result in experiment [6], in experiment [7], in [8], in experiment [9], in experiment [10] and in [11] was inactive.

As for `C=CC(=O)OCC(F)(F)C(F)(F)C(F)(F)C(F)(F)C(F)(F)C(F)(F)C(F)(F)F`, the result in experiment [1], in experiment [2], in experiment [3], in experiment [12], in [4] and in experiment [5] was inactive. Besides, the result in [6], in experiment [7], in experiment [8], in [9], in experiment [13] and in [10] was inactive. In addition, the outcome in [11] was inactive. Besides, the half-maximal activity concentration (AC50) in [4] was 6.54 µM (active).

For the compound `C=C(C)C(=O)OCCC(F)(F)C(F)(F)C(F)(F)C(F)(F)C(F)(C(F)(F)F)C(F)(F)F`, the result in [1], in experiment [2], in experiment [3], in experiment [12], in experiment [14] and in experiment [4] was inactive. Moreover, the result in experiment [5], in experiment [6], in experiment [7], in experiment [8], in [9] and in [13] was inactive. Moreover, the outcome in [10] and in experiment [11] was inactive.

In the case of `C=C(C)C(=O)OCC(F)(F)C(F)(F)C(F)(F)F`, the result in experiment [1], in experiment [2], in experiment [3], in [12], in [14] and in [4] was inactive. Further, the result in experiment [5], in experiment [6], in experiment [7], in experiment [8], in experiment [9] and in [13] was inactive. The result in experiment [10] and in experiment [11] was inactive.

Take `O=C(O)C(F)(F)C(F)(F)C(F)(F)C(F)(F)C(F)(F)C(F)(F)C(F)(F)C(F)(F)C(F)(F)C(F)(F)C(F)(F)C(F)(F)C(F)(F)F`: the concentration at half-maximal activity (AC50) in experiment [1] is 675 nM (active). Also, the outcome in experiment [1], in experiment [2], in [3], in [12], in experiment [4] and in experiment [5] was inactive. Moreover, the outcome in [6], in [7], in [8], in experiment [9], in experiment [10] and in [11] was inactive.

In the case of `CCCCC(CC)COP(=O)(O)OCC(CC)CCCC` (stereo not given), the AC50 is 29600 nM (active) in experiment [1] and 32.2 µM (active) in experiment [3]. In addition, the result in experiment [1], in experiment [2], in experiment [14], in [5] and in experiment [11] was inactive.

On to `FC(F)(F)C(F)(F)CNCC(F)(F)C(F)(F)F`, for which the outcome in experiment [1], in experiment [2], in experiment [3], in experiment [12], in experiment [4] and in [5] was inactive. Moreover, the outcome in [6], in experiment [7], in [8], in experiment [9], in experiment [10] and in experiment [11] was inactive. The AC50 in experiment [11] is 0.227 µM (active).

Take `C=CC(=O)OCC(F)(F)C(F)(F)C(F)(F)C(F)(F)COC(=O)C=C`: the AC50 in experiment [1] was 7.28 µM (active) and 11.8 µM (active); in experiment [2] it was 53.7 µM (active) and 53.4 µM (active); in experiment [3] it was 7.35 µM (active) and 7.89 µM (active); in [14], 10.6 µM (active) and 10.3 µM (active); in [4], 18.8 µM (active) and 25 µM (active); in experiment [5] it was 12.4 µM (active) and 12.7 µM (active). The AC50 was 30 µM (active) in experiment [6]; 25.1 µM (active) and 31.3 µM (active) in experiment [7]; 24.4 µM (active) and 33.7 µM (active) in experiment [13]; 21.5 µM (active) and 51.8 µM (active) in [10]; 51.4 µM (active) in experiment [11]. Moreover, the outcome in [6], in [8], in experiment [9] and in experiment [11] was inactive.

Take `OCCCC(F)(F)C(F)(F)C(F)(F)C(F)(F)C(F)(F)C(F)(F)C(F)(F)F`: the AC50 in [1] is 47.3 µM (active) and 55.3 µM (active); in experiment [2], 45.3 µM (active) and 48.2 µM (active); in experiment [3] it was 16.1 µM (active) and 17.6 µM (active); in experiment [14], 18.3 µM (active) and 20.1 µM (active); in experiment [4], 42.5 µM (active) and 53 µM (active); in [5], 14.4 µM (active) and 16.8 µM (active). The AC50 is 45.4 µM (active) in [7]; 51.8 µM (active) and 47.2 µM (active) in experiment [8]; 45.8 µM (active) in experiment [9]; 46.3 µM (active) in experiment [10]; 49.4 µM (active) and 45.6 µM (active) in [11]. Also, the result in [6], in experiment [7], in experiment [9] and in experiment [10] was inactive.
